The record followed here is ChEMBL document CHEMBL3988442, “University of Dundee, Small-Polar-MMV Screening Library” (2021).

For some of these results: Results with a measured potency or affinity are listed apart.

Common to all, as to design: scale not given: direction of the effect not stated beside the values
Experiment [1] deals with Protein translocase subunit SecA (Escherichia coli (strain K12)) (UniProt P10408). Kind of experiment: Assay to Identify E. coli SecA ATPase Inhibitors. The format is functional. The conditions noted are these: 30 µM.
Experiment [2] addresses T1, Ubiquitin-activating enzyme e1, putative (Leishmania donovani (strain BPK282A1)) (UniProt E9BSI1).
T1 sequence (whole entry): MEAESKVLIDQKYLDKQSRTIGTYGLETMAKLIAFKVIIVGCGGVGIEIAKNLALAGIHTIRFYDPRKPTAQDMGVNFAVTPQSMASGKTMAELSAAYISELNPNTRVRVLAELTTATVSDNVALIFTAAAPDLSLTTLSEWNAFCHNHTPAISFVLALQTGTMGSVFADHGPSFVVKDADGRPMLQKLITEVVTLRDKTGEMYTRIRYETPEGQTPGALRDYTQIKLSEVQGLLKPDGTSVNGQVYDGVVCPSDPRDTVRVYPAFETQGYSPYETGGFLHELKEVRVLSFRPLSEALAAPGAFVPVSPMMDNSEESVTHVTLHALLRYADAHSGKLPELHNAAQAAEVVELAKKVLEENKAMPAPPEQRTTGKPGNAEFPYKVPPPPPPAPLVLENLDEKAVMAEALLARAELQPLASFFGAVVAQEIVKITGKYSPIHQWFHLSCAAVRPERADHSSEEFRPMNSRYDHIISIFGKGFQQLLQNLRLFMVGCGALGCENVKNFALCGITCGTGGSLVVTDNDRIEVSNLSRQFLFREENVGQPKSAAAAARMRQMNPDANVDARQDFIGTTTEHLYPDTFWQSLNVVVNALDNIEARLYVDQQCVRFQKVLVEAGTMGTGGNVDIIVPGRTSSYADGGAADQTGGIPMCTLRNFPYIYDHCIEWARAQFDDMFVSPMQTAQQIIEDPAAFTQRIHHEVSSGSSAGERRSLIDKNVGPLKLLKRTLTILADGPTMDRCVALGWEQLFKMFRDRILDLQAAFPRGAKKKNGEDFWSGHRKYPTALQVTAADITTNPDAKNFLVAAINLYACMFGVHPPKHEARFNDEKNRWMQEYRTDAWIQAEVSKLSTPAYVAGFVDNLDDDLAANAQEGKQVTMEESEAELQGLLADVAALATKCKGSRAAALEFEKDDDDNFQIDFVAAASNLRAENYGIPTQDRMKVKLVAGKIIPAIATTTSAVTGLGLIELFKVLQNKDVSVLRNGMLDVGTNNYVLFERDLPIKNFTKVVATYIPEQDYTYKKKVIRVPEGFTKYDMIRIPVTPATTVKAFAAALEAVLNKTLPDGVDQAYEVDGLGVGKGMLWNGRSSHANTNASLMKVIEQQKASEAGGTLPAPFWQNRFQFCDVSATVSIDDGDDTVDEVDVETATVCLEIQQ
The experiment can be described thus: Leishmania donovani Ubiquitin Activating Enzyme (LdE1). The experiment is classed as functional. The conditions noted are these: 30 µM.

Experiment [3] concerns the target AMP-activated protein kinase, AMPK (Homo sapiens) (UniProt P54646+O43741+P54619+Q9UGJ0+Q9Y478+Q13131+Q9UGI9). The experiment can be described thus: AMP-dependent Kinase enzyme assay. An in vitro enzyme assay that detects ADP turnover that is directly proportional to AMPK activity. This uses naive AMPK that is activated during the assay with MK-8722. The experiment is classed as functional. The settings on record: 30 µM.

The target in experiment [4] is Sialic acid-binding Ig-like lectin 9 (Homo sapiens) (UniProt Q9Y336). The experiment can be described thus: Hs-Siglec9 ALPHAscreen SOP 20170721. The conditions noted are these: 10 µM. For orientation: Bead proximity is the source of the signal in Alpha formats.
The subject of experiment [5] is Trypanosoma cruzi. Kind of experiment: Trypanosoma cruzi phosphomannomutase and mannose-1-phosphate guanylyltransferase assay. The settings on record: 10 µM. The format is functional.
The target in experiment [6] is T2, Arginase-2, mitochondrial (Homo sapiens) (UniProt P78540).
T2 sequence (whole entry): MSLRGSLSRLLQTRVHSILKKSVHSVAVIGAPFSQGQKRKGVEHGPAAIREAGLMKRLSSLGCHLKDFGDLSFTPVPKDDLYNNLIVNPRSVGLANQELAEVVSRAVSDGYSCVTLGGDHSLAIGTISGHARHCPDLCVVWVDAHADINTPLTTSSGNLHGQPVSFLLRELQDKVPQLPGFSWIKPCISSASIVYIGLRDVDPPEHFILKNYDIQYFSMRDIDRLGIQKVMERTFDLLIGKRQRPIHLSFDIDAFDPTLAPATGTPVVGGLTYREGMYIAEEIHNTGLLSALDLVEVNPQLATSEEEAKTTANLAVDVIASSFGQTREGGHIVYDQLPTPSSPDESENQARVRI
Kind of experiment: in vitro enzyme assay to detect the production of urea directly proportional to the activity of Arginase II. Further: in the data most compounds retested in dose-response had high values. The experiment is classed as functional. The conditions noted are these: 33.3 µM.

For experiment [7], the target named is T3, Proteasome subunit beta (Trypanosoma cruzi) (UniProt O96673).
T3 sequence (whole entry): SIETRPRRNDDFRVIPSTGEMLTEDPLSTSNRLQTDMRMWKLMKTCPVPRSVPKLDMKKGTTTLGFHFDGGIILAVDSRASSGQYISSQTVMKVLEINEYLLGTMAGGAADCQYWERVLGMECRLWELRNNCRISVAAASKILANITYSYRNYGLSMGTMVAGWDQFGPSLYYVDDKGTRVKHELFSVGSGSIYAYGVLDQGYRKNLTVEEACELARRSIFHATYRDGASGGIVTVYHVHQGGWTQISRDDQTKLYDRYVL
Kind of experiment: Trypanosoma cruzi proteasome chymotrypsin-like activity (TcProtChymo) assay. Further: in the data most compounds retested in dose-response had high values. The format is functional. The conditions noted are these: 9.37 µM.

For experiment [8], the species on record is Homo sapiens. Kind of experiment: To identify inhibition of the IFN signalling (Jak-Stat) pathway via expression of an eGFP reporter gene under the control of an IFN-stimulated response element (ISRE) containing MxA promoter. The experiment is classed as functional. The conditions noted are these: 30 µM. (In general: In a reporter assay the amount or activity of a reporter protein is the signal.)

The target of experiment [9] is T4, Tyrosyl-tRNA synthetase, putative (Trypanosoma cruzi (strain CL Brener)) (UniProt Q4DSP6).
T4 sequence (whole entry): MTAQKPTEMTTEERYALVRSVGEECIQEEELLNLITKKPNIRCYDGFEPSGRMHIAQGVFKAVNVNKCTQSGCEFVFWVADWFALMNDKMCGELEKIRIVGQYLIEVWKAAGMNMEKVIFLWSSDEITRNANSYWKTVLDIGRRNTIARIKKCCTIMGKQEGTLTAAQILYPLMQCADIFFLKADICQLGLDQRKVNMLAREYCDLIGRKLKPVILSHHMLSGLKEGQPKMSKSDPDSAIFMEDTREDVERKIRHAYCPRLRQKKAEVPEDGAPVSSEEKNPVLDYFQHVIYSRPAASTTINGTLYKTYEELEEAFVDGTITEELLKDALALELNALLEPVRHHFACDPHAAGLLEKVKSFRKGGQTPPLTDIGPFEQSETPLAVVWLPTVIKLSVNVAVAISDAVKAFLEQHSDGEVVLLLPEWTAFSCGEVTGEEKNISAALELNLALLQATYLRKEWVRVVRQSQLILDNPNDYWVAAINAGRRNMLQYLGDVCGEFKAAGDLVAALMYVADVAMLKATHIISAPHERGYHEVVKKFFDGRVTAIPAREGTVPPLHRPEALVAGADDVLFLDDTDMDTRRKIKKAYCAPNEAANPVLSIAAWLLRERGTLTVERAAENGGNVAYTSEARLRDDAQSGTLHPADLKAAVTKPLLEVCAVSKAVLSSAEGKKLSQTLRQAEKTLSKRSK
The experiment can be described thus: Trypanosoma cruzi tyrosyl tRNA synthetase (TcYRS) _High Tyrosine SOP. Further: in the data most compounds retested in dose-response had high values. The format is functional. The settings on record: 30 µM.

Experiment [10] deals with T4, Tyrosyl-tRNA synthetase, putative (Trypanosoma cruzi (strain CL Brener)). The experiment can be described thus: Trypanosoma cruzi tyrosyl tRNA synthetase (TcYRS) SOP. The format is functional. The settings on record: 30 µM.
For experiment [11], the target named is Chromo domain-containing protein 1 (Saccharomyces cerevisiae (strain ATCC 204508 / S288c) (Baker's yeast)) (UniProt P32657). Kind of experiment: ScCHD-1 Enzyme Inhibition Assay. Further: in the data most compounds retested in dose-response had high values. The settings on record: 30 µM. The format is functional.
Chain of Chromo domain-containing protein 1 (Saccharomyces cerevisiae (strain ATCC 204508 / S288c) (Baker's yeast)) (P32657 whole entry, the tested form may be a part): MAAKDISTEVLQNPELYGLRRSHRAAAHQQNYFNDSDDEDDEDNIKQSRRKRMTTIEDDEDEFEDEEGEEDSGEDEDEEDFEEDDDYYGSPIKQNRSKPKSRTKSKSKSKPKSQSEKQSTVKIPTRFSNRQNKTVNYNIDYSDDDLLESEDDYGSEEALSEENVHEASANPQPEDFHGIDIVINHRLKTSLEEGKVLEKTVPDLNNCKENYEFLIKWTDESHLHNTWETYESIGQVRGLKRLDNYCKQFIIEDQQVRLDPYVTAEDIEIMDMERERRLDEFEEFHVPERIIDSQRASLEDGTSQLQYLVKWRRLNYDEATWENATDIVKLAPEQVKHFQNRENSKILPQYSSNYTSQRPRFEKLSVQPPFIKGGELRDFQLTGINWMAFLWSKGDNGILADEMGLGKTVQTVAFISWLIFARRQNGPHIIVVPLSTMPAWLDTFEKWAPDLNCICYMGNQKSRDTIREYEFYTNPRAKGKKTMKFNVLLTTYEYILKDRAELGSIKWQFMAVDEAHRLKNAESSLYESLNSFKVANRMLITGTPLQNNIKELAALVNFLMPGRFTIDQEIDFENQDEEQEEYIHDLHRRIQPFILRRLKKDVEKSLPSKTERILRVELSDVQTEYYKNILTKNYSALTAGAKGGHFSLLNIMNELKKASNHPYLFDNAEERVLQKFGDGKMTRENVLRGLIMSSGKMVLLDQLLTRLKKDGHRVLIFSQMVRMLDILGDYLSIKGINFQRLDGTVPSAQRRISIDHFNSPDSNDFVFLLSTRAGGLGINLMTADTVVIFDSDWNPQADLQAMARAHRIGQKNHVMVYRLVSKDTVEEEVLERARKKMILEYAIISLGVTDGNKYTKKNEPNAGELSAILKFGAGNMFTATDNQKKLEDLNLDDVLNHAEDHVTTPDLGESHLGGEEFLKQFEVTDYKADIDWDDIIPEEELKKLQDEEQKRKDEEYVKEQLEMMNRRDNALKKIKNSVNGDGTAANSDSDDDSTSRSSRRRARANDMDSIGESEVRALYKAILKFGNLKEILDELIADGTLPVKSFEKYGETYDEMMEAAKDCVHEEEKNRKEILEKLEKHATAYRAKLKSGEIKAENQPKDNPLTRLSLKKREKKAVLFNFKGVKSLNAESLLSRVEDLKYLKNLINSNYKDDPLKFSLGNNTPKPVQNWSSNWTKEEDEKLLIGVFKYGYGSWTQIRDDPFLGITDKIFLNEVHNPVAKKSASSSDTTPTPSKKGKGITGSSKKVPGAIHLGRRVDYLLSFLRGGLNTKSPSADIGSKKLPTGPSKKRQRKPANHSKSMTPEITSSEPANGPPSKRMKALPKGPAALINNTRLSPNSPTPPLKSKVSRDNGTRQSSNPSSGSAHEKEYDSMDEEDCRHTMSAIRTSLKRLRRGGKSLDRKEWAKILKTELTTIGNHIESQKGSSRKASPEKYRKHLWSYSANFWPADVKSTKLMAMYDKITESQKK

Chain of Protein translocase subunit SecA (Escherichia coli (strain K12)) (P10408 whole entry): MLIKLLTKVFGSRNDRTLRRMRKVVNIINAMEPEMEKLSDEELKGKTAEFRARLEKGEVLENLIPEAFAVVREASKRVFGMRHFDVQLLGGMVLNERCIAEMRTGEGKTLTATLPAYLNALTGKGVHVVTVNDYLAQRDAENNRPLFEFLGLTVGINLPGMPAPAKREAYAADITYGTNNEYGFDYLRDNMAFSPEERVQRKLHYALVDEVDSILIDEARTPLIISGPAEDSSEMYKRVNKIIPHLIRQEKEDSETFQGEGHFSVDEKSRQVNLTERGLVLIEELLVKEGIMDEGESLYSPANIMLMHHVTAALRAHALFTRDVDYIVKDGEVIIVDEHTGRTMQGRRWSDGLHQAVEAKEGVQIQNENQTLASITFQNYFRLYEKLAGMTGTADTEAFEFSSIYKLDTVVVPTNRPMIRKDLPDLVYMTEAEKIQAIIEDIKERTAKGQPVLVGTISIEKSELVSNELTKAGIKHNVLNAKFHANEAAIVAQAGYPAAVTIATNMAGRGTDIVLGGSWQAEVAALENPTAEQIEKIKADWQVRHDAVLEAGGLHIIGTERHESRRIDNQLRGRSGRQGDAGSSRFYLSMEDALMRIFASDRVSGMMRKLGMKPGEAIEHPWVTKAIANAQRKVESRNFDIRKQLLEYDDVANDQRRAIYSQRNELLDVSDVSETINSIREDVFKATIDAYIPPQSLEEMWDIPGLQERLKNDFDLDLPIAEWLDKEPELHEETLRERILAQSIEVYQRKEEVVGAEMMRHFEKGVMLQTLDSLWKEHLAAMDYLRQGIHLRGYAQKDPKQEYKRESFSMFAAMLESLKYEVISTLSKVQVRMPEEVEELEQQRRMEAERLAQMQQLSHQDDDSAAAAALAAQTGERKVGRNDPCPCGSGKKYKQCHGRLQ
Chain of Sialic acid-binding Ig-like lectin 9 (Homo sapiens) (Q9Y336 whole entry): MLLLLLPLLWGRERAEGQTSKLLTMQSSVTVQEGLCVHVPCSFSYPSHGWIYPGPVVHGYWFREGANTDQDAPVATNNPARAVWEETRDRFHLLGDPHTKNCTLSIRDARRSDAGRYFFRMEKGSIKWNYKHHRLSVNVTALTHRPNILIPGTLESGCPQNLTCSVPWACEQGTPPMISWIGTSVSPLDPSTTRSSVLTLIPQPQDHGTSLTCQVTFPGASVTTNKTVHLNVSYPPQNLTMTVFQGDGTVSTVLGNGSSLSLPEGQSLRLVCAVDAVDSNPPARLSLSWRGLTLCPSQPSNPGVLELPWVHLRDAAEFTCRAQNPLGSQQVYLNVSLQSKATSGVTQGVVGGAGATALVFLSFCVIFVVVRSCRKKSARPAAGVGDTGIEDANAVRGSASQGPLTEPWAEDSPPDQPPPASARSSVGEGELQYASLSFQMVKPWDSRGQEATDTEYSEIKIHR

For `Cc1noc(C(C)C)c1C(=O)NS(=O)(=O)c1ccc(Cl)cc1`, the Percent Effect was -5.93% in [1]; 2.63% in experiment [2]; 7.93% in experiment [3]; 1.74% in experiment [4]; 3.8% in experiment [5]; 0% in experiment [6]. Moreover, the Percent Effect was 17.9% in experiment [7]; 9.23% in [8]; 6.38% in experiment [9]; 7.79% in experiment [10]; 3.02% in experiment [11].

Take `Cc1ccccc1C1(CNC(=O)NCCc2nnc3n2CCC3)CC1`: the Percent Effect in experiment [1] was -1.76%; in experiment [2] it was -5.26%; in [3], -101%; in experiment [4] it was 5.17%; in experiment [5] it was -3.41%; in experiment [6], -2.37%. Further, the Percent Effect in experiment [7] is 7.19%; in experiment [8], -19.3%; in experiment [9], 0%; in experiment [10], -2.6%; in experiment [11], -0.461%.

Regarding `O=C1CC(c2cccs2)c2cnn(C3CCCC3)c2N1` (stereo not drawn), the Percent Effect in [1] was -5.95%; in experiment [2], -5.33%; in [3] it was 6.01%; in [4] it was -6.09%; in [5], -6.13%; in experiment [6], -4.69%. Also, the Percent Effect in [7] was 6.97%; in [8], 10.9%; in experiment [9] it was -2.73%; in [10], -6.17%; in experiment [11], 1.62%.

In the case of `O=C(Cc1ccc(F)cc1)N1CCn2cc(Cn3cccn3)nc2C1`, the Percent Effect is -3.25% in [1]; 10.8% in [2]; 5.39% in experiment [3]; -3.22% in experiment [4]; -1.66% in experiment [5]; 6.69% in experiment [6]. Moreover, the Percent Effect is 8.12% in experiment [7]; -1.16% in experiment [8]; 5.41% in experiment [9]; 20.5% in experiment [10]; 0.365% in [11].

For `N#Cc1ccc(NCCNc2ccc(C(F)(F)F)cn2)nc1`, the Percent Effect was -2.89% in experiment [1]; 7.89% in [2]; 4.53% in experiment [3]; 10.9% in [4]; 3.01% in [5]; -1.53% in [6]. Besides, the Percent Effect is 10.7% in [7]; 104% in experiment [8]; 8.33% in [9]; 24.4% in experiment [10]; 2.5% in [11].

Turning to `Cc1n[nH]c(C2CN(C(=O)c3cc(Cl)c[nH]3)CCO2)n1` (stereo not drawn), the Percent Effect in [1] was -1.17%; in [2], 2.63%; in [3], 11.8%; in [4], -0.307%; in experiment [5], -0.876%; in experiment [6], -3.55%. Besides, the Percent Effect was 5.27% in experiment [7]; -2.14% in [8]; 4.25% in experiment [9]; 5.2% in experiment [10]; 0.543% in experiment [11].

With `CC(=O)NCC1CCN(C(=O)c2csc(-c3ccc(C)cc3C)n2)CC1`, the Percent Effect in experiment [1] was -3.29%; in experiment [2] it was 13.5%; in experiment [3], 1.21%; in experiment [4] it was 1.58%; in experiment [5] it was 1.58%; in experiment [6], 0.554%. For the same compound, the Percent Effect in [7] was determined as 4.49%; in experiment [8], 35.7%; in experiment [9] it was 7.92%; in experiment [10], 23.2%; in experiment [11], 0.867%.

In the case of `CCCNC(=O)CSc1nnc2[nH]c(=O)cc(CC)n12`, the Percent Effect is -1.19% in experiment [1]; 19.2% in experiment [2]; -3.66% in experiment [3]; 6.46% in experiment [4]; 1.37% in [5]; -1.36% in [6]. For the same compound, the Percent Effect was 15.4% in experiment [7]; 10.2% in [8]; 7.53% in experiment [9]; 17.5% in [10]; -7.28% in [11].
